{"source": "the supplement of paper PMC3484114", "note": "± gives the standard deviation."}
{"test_system": "OVCAR-3-derived ovarian cancer stem-like cells (spheroids)", "test": "cell growth relative to untreated control; higher = more growth (less inhibition)", "details": "2.29 µM; 96 h", "in_short": "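Percent growth was calculated against untreated wells once blanks were subtracted and Grubbs outliers removed. The cells were OVCAR-3 spheroid-derived stem-like cells, trypsinized and plated at 50,000 cells/mL in stem cell medium on ultra-low attachment 96-well plates for a 24 h preincubation. They were then exposed to compounds at 2.29 uM for 96 h at 37°C, 5% CO2, in 4 replicate wells, and viability was measured by TOX8 resazurin fluorescence (ex 560/em 590 nm) after 4 h.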", "units": {"cell growth": "%"}}
{"compound": "CCOC(=O)[C@H](CC(C)C)NC(=O)C(Cc1ccc(N(CCCl)CCCl)cc1)NC(C)=O", "note": "(stereo partly specified)", "cell growth": "73.3 ± 40"}
{"compound": "Fc1cccc(F)c1C1SCc2nc3ccccc3n21", "note": "(stereo unspecified)", "cell growth": "78.4 ± 9.6"}
{"compound": "CCOC(OCC)C(CC)[Se]c1ccccc1[N+](=O)[O-]", "note": "(stereo unspecified)", "cell growth": "120 ± 21"}
{"compound": "CC[PH+](CC)CC.[Cl][Au]", "cell growth": "103 ± 27"}
{"compound": "COc1ccc(C2C=C(c3ccc4c(c3)OCO4)Oc3c2c(=O)oc2ccccc32)cc1OC", "note": "(stereo unspecified)", "cell growth": "56.4 ± 40"}
{"compound": "COC1C(C)OC(OC2CC(C)(O)Cc3cc4c(c(O)c32)C(=O)c2c(O)cc3c(c2C4=O)OC2OC3(C)C(O)C(N(C)C)C2O)C(OC)C1(C)OC", "note": "(stereo unspecified)", "cell growth": "8.5 ± 3.2"}
{"compound": "O=[N+]([O-])[O-].O=[N+]([O-])[O-].O=[N+]([O-])[O-].[Ga+3]", "cell growth": "120 ± 11"}
{"compound": "CCC[CH2][Pb]([Cl])([CH2]CCC)[CH2]CCC", "cell growth": "5.1 ± 5.5"}
{"compound": "COc1cccc2c1cc([N+](=O)[O-])c1c(C(=O)O)cc3c(c12)OCO3", "cell growth": "95.5 ± 14"}
{"compound": "CC(C)(O)C=CC(=O)C(C)(O)C1C(O)CC2(C)C3CC=C4C(C=C(O)C(=O)C4(C)C)C3(C)C(=O)CC12C", "note": "(stereo unspecified)", "cell growth": "28.1 ± 6.1"}
{"compound": "O=C([O][Hg][CH2]C1COC([CH2][Hg][O]C(=O)c2ccccc2)CO1)c1ccccc1", "note": "(stereo unspecified)", "cell growth": "69.9 ± 76"}
{"compound": "COC1CC(O[C@H]2CC[C@]3(C=O)[C@H]4CC[C@]5(C)[C@@H](C6=CC(=O)OC6)CC[C@]5(O)[C@@H]4CC[C@]3(O)C2)OC(C)C1O", "note": "(stereo partly specified)", "cell growth": "52.2 ± 16"}
{"compound": "CC1=C[C@H]2O[C@@H]3[C@H](O)[C@@H](O)[C@@](C)([C@@]2(CO)CC1)[C@]31CO1", "cell growth": "36 ± 10"}
{"compound": "O=c1[nH]c2ccccc2n1C1CCN(CCCC(c2ccc(F)cc2)c2ccc(F)cc2)CC1", "cell growth": "90.6 ± 41"}
{"compound": "CC1=C(N2CC2)C(=O)c2nc3n(c2C1=O)CCC3OC(=O)CCl", "note": "(stereo unspecified)", "cell growth": "65.2 ± 6.7"}
{"compound": "COc1ccc(O)c2c(=O)c3c(OC)cc4c(c3oc12)[C@@H]1C=CO[C@@H]1O4", "cell growth": "90.1 ± 25"}
{"compound": "C/C(=N\\N=C(/[Se])N1CC2CCC(CC2)C1)c1ccccn1", "cell growth": "7.7 ± 2.4"}
{"compound": "Oc1cccc2cccnc12", "cell growth": "80.4 ± 14"}
{"compound": "CC12CCC(O)CC1CCC1C2CCC2(C)C(C3=CC(=O)OC3)CCC12O", "note": "(stereo unspecified)", "cell growth": "26.5 ± 3.1"}
{"compound": "CC[C@@]1(O)C[C@H](O)c2c(O)c3c(c(O)c2[C@H]1C(=O)OC)C(=O)c1cccc(O)c1C3=O", "cell growth": "49.5 ± 20"}
{"compound": "CCC(=O)OC1CCn2c1nc1c2C(=O)C(C)=C(N2CC2)C1=O", "note": "(stereo unspecified)", "cell growth": "130 ± 34"}
{"compound": "COc1cccc2c1C(=O)c1c(O)c3c(c(O)c1C2=O)C[C@@](O)(C(C)=O)C[C@@H]3O[C@H]1C[C@H](N(Cc2ccccc2)Cc2ccccc2)[C@H](O)[C@H](C)O1", "cell growth": "62.8 ± 11"}
{"compound": "C[C@@H]1CC[C@@]2(OC1)O[C@H]1CC3[C@@H]4CC=C5C[C@@H](O[C@@H]6O[C@H](CO)[C@@H](O[C@@H]7O[C@@H](C)[C@H](O[C@@H]8O[C@@H](C)[C@H](O)[C@@H](O)[C@@H]8O)[C@@H](O)[C@H]7O)[C@H](O)[C@H]6O[C@@H]6O[C@@H](C)C(O)[C@@H](O)[C@H]6O)CC[C@]5(C)[C@H]4CC[C@]3(C)[C@H]1[C@@H]2C", "note": "(stereo partly specified)", "cell growth": "8.03 ± 3.1"}
{"compound": "O=C1N[C@@H]2C(=C[C@H](O)[C@@H](O)[C@H]2O)c2cc3c(cc21)OCO3", "cell growth": "31.7 ± 7.1"}
{"compound": "COc1cc2c(cc1O)N=CC1CCC(O)N1C2=O", "note": "(stereo unspecified)", "cell growth": "93.8 ± 20"}
{"compound": "Cc1ccc(N=Nc2c(O)ccc3ccccc23)cc1", "cell growth": "74.1 ± 8.8"}
{"compound": "C=C(C)C(=O)OC1CCC2(C)C(CCC3C2CCC2(C)C(c4ccc(=O)oc4)CC4OC432)C1", "note": "(stereo unspecified)", "cell growth": "92.2 ± 18"}
{"compound": "CC(=O)[O][Sn]([CH2]c1ccccc1)([CH2]c1ccccc1)[CH2]c1ccccc1", "cell growth": "112 ± 25"}
{"compound": "C[C@@H]1C[C@H]2CC[C@H](O2)[C@H](C)C(=O)O[C@@H](C)C[C@@H]2CC[C@@H](O2)[C@@H](C)C(=O)O[C@H](C)C[C@H]2CC[C@H](O2)[C@H](C)C(=O)O[C@@H](C)C[C@@H]2CC[C@@H](O2)[C@@H](C)C(=O)O1", "cell growth": "31.3 ± 6"}
{"compound": "COc1ccc(NC2=NCCO2)c2c1CCCC2", "cell growth": "98.5 ± 10"}
{"compound": "O=[Se](O)O.[Na+]", "cell growth": "112 ± 29"}
